PubChem BioAssay AID1159580 (chemical genetic matrix, 2015)
Several values for one entry are separate records, joined by “and”; a condition that tells them apart may be missing. Equal values may be shown once. About 2,000 (36%) of roughly 5,500 compounds were called active. About 18% were inconclusive and are not listed. Rule as the data show it: active = normalized growth mostly below about 0.91 (no sharp cut-off); inconclusive = no clear call, values can overlap the other calls; inactive = mostly above about 0.92. This is one part of the list.

Test: chemical genetic growth profiling, strain panel (AID 1159580);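 also: tested at 20 µM; growth read once vehicle control cultures reached saturation at 30 °C; 1 = growth at the plate median or of vehicle wells; lower values mean less growth of the strain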
Conditions: S. cerevisiae deletion strains, growth OD

Measured: normalized growth

CCCCCCCCC(=O)NCc1ccc(O)c(OC)c1
inactive: locus YAL013W, strain DEP1, stronger effect = lower value 0.99 | locus YAL021C, strain ccr4, stronger effect = lower value 0.996 | locus YAL026C, strain drs2, stronger effect = lower value 1.01 | locus YAL030W, strain snc1, stronger effect = lower value 1 | locus YAL040C, strain CLN3, stronger effect = lower value 0.982 | locus YBL061C, strain skt5, stronger effect = lower value 1.01 | locus YBR009C, strain hhf1, stronger effect = lower value 0.987 | locus YBR021W, strain FUR4, stronger effect = lower value 0.958 | locus YBR023C, strain chs3, stronger effect = lower value 0.989 | locus YBR171W, strain sec66, stronger effect = lower value 0.983 | locus YBR229C, strain ROT2, stronger effect = lower value 0.988 | locus YBR231C, strain swc5, stronger effect = lower value 0.995 | locus YBR279W, strain paf1, stronger effect = lower value 1.01 | locus YCL011C, strain gbp2, stronger effect = lower value 0.981 | locus YCL016C, strain dcc1, stronger effect = lower value 0.984 | locus YCL029C, strain bik1, stronger effect = lower value 0.989 | locus YCL061C, strain MRC1 (second series), stronger effect = lower value 0.994 | locus YCL061C, strain MRC1, stronger effect = lower value 1 | locus YCL069W, strain vba3, stronger effect = lower value 0.979 | locus YCR088W, strain abp1, stronger effect = lower value 0.975 | locus YDL005C, strain med2, stronger effect = lower value 0.995 | locus YDL035C, strain GPR1, stronger effect = lower value 0.981 | locus YDL040C, strain nat1, stronger effect = lower value 1 | locus YDL074C, strain BRE1, stronger effect = lower value 0.981 | locus YDL101C, strain DUN1, stronger effect = lower value 0.976 | locus YDL134C, strain PPH21, stronger effect = lower value 0.976 | locus YDL185W, strain tfp1, stronger effect = lower value 0.991 | locus YDL192W, strain arf1, stronger effect = lower value 0.989 | locus YDR001C, strain nth1, stronger effect = lower value 0.988 | locus YDR069C, strain doa4, stronger effect = lower value 1 | locus YDR101C, strain arx1, stronger effect = lower value 0.98 | locus YDR137W, strain rgp1, stronger effect = lower value 1.03 | locus YDR150W, strain NUM1, stronger effect = lower value 0.989 | locus YDR159W, strain sac3, stronger effect = lower value 1.07 | locus YDR162C, strain NBP2, stronger effect = lower value 1.01 | locus YDR195W, strain ref2 1.04 | locus YDR297W, strain sur2, stronger effect = lower value 1 | locus YDR318W, strain mcm21, stronger effect = lower value 0.965 | locus YDR334W, strain swr1, stronger effect = lower value 0.997 | locus YDR335W, strain msn5, stronger effect = lower value 1.01 | locus YDR363W, strain ESC2, stronger effect = lower value 0.988 | locus YDR388W, stronger effect = lower value 0.981 | locus YDR392W, strain spt3, stronger effect = lower value 0.805 | locus YDR502C, strain sam2, stronger effect = lower value 0.978 | locus YEL003W, strain gim4, stronger effect = lower value 0.985 | locus YEL037C, strain rad23, stronger effect = lower value 0.982 | locus YEL061C, strain CIN8 (second series), stronger effect = lower value 0.982 | locus YEL061C, strain CIN8, stronger effect = lower value 0.998 | locus YER002W, strain NOP16, stronger effect = lower value 0.986 | locus YER015W, strain faa2, stronger effect = lower value 1.01 | locus YER016W, strain bim1, stronger effect = lower value 1.01 | locus YER110C, stronger effect = lower value 0.981 | locus YER111C, strain swi4, stronger effect = lower value 0.991 | locus YER155C, strain BEM2 (second series), stronger effect = lower value 0.964 | locus YER155C, strain BEM2, stronger effect = lower value 0.985 | locus YER167W, strain BCK2, stronger effect = lower value 0.978 | locus YFR010W, strain ubp6, stronger effect = lower value 1.02 | locus YGL078C, strain dbp3, stronger effect = lower value 0.992 | locus YGL086W, strain mad1, stronger effect = lower value 0.967 | locus YGL167C, strain pmr1, stronger effect = lower value 1 | locus YGL173C, strain kem1, stronger effect = lower value 1.01 | locus YGL227W, strain vid30, stronger effect = lower value 0.971 | locus YGL240W, strain doc1, stronger effect = lower value 0.994 | locus YGL248W, strain PDE1, stronger effect = lower value 0.981 | locus YGL253W, strain hxk2, stronger effect = lower value 1.03 | locus YGR078C, strain PAC10, stronger effect = lower value 1.01 and 1 | locus YGR135W, strain pre9, stronger effect = lower value 0.987 | locus YGR229C, strain SMI1, stronger effect = lower value 1 | locus YGR252W, strain gcn5, stronger effect = lower value 0.872 | locus YHR013C, strain ard1, stronger effect = lower value 0.992 | locus YHR027C, strain rpn1, stronger effect = lower value 1.02 | locus YHR030C, strain SLT2, stronger effect = lower value 0.988 and 1.01 | locus YHR079C, strain IRE1 (second series), stronger effect = lower value 0.985 | locus YHR079C, strain IRE1, stronger effect = lower value 0.985 | locus YHR094C, strain hxt1, stronger effect = lower value 0.979 | locus YHR129C, strain ARP1, stronger effect = lower value 0.988 | locus YHR142W, strain chs7, stronger effect = lower value 0.983 | locus YHR200W, strain rpn10, stronger effect = lower value 0.981 | locus YIL066C, strain RNR3, stronger effect = lower value 0.953 | locus YIL073C, strain SPO22, stronger effect = lower value 0.958 | locus YIL125W, strain kgd1, stronger effect = lower value 0.99 | locus YIR030C, strain dcg1, stronger effect = lower value 0.983 | locus YJL092W, strain hpr5, stronger effect = lower value 0.978 | locus YJL095W, strain BCK1 (second series), stronger effect = lower value 1 | locus YJL095W, strain BCK1, stronger effect = lower value 0.989 and 1 | locus YJL115W, strain asf1, stronger effect = lower value 0.988 | locus YJL129C, strain trk1, stronger effect = lower value 0.977 | locus YJL134W, strain LCB3, stronger effect = lower value 0.989 | locus YJL154C, strain vps35, stronger effect = lower value 0.983 | locus YJL164C, strain tpk1, stronger effect = lower value 0.972 | locus YJL166W, strain qcr8, stronger effect = lower value 0.991 | locus YJL168C, strain set2, stronger effect = lower value 0.99 | locus YJL187C, strain SWE1 (second series), stronger effect = lower value 0.978 | locus YJL187C, strain SWE1, stronger effect = lower value 1.02 | locus YJR043C, strain POL32, stronger effect = lower value 0.983 | locus YJR066W, strain TOR1, stronger effect = lower value 0.91
